Reference: PubChem BioAssay (EPA / NIEHS)
Records with an inconclusive call do not appear. Calls of active or inactive are those of the source. Rule for the calls, unless noted: active = hit-call score of the fitted dose curve at least 0.9, where 1 is the maximum; inactive = score below 0.9.

What was measured:
[1] = ACEA_ER_80hr: ACEA Biosciences xCELLigence Real-Time Cell Analysis on Estrogen Receptor Agonism for Proliferation (AID 2282667; active = hit-call score of the fitted dose curve at least 0.9, where 1 is the maximum); conditions: T47D proliferation, impedance (xCELLigence), 80 h
In short: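 Real-time impedance growth kinetics of human T-47D breast cells read 80 h after dosing, gain-of-signal fitted relative to DMSO. Compounds: 1:4 serial series, top final concentration 100 uM, n = 2.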

[2] = ATG_CRE_CIS: Attagene CIS-FACTORIAL HepG2 Assay for human cAMP Responsive Element (CRE) binding protein 3 (AID 2282926); conditions: HepG2 CRE cis-reporter, Attagene multiplexed mRNA; actives raise or lower the signal
In short: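 Endogenous transcription factor activity read via CRE-regulated reporter transcripts in transfected HepG2 cells. After 24 h exposure, RNA was reverse-transcribed, amplified, fluorescently labelled and sized by capillary electrophoresis; gain or loss fitted against DMSO.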

[3] = target: CCAAT/enhancer-binding protein beta (Homo sapiens) (UniProt P17676); assay: ATG_C_EBP_CIS: Attagene CIS-FACTORIAL HepG2 Assay for human CCAAT/Enhancer Binding Protein (C/EBP) beta (AID 2282927); conditions: HepG2 Attagene cis-factorial transcription factor reporter; actives raise or lower the signal
In short: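 Endogenous transcription factor activity in human liver HepG2 cells is inferred from induction of a CEBPB-linked reporter mRNA. Exposure lasts 24 h; activity is fitted in both directions relative to DMSO.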

[4] = ATG_CMV_CIS: Attagene CIS-FACTORIAL HepG2 Assay for human CMV (Internal Marker) (AID 2282928); conditions: HepG2 CMV promoter reporter, transcription factor profiling; actives raise or lower the signal;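 note: endpoint acts as a background internal control marker rather than a target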
In short: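 Readout: fluorescent reporter cDNA fragments separated by capillary electrophoresis after RT-PCR and HpaI cut. Cells: HepG2 carrying transfected cis-promoter reporter constructs, dosed 24 h. Endpoint serves as background internal-marker control, fit bidirectionally versus DMSO.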

[5] = ATG_DR4_LXR_CIS: Attagene CIS-FACTORIAL HepG2 Assay for human Liver X Receptor (LXR), DR4 submotif (AID 2282929); conditions: HepG2 Attagene DR4 cis-reporter, mRNA transcription; actives raise or lower the signal
In short: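 Endogenous factor activity at a DR4 cis-element is read as reporter mRNA in transiently transfected HepG2 cells. Exposure lasts 24 h; transcripts are amplified, fluorescently labelled and sized by capillary electrophoresis, with DMSO as baseline.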

[6] = target: Aryl hydrocarbon receptor (Homo sapiens) (UniProt P35869); assay: ATG_Ahr_CIS: Attagene CIS-FACTORIAL HepG2 Assay for human Aryl Hydrocarbon Receptor (Ahr) (AID 2282930); conditions: HepG2 AhR cis-factorial reporter transcription; actives raise or lower the signal
In short: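 Transient MRTU transfection of HepG2 → 24 h compound exposure → total RNA, oligo(dT) RT → PCR, 6-FAM extension, HpaI cut → CE fluorescence. DMSO = baseline; bidirectional curve fit.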

[7] = ATG_AP_1_CIS: Attagene CIS-FACTORIAL HepG2 Assay for human Activator Protein 1 (AP-1) (AID 2282931); conditions: HepG2 Attagene cis-factorial AP-1 reporter mRNA; actives raise or lower the signal
In short: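 Fluorescence of labelled PCR fragments separated by capillary electrophoresis gives reporter mRNA levels. HepG2 with transfected cis-regulated reporter units, 24 h exposure; DMSO serves as baseline for bidirectional curve fits.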

[8] = ATG_BRE_CIS: Attagene CIS-FACTORIAL HepG2 Assay for human Bone Morphogenetic Protein (BMP) Response Element (BRE) (AID 2282933); conditions: HepG2 BMP response element reporter, Attagene transcription factor profiling; actives raise or lower the signal
In short: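 Gain- or loss-of-signal was derived by bidirectional fitting against DMSO controls. The signal came from reporter mRNA, measured by RT-PCR and capillary electrophoresis, in HepG2 cells transiently carrying multiple reporter units and dosed for 24 h.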

[9] = target: Transcription factor E2F1 (Homo sapiens) (UniProt Q01094); assay: ATG_E2F_CIS: Attagene CIS-FACTORIAL HepG2 Assay for human E2F Transcription Factor 1 (AID 2282935); conditions: HepG2 Attagene cis-reporter, E2F reporter RNA transcripts; actives raise or lower the signal
In short: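 Gain or loss of reporter transcript, fitted against DMSO, reflects E2F1-driven transcription. Transiently transfected HepG2 dosed 24 h before RNA isolation. Quantified by fluorescent RT-PCR products separated by capillary electrophoresis.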

[10] = ATG_E_Box_CIS: Attagene CIS-FACTORIAL HepG2 Assay for human Enhancer Box (E-box) (AID 2282936); conditions: HepG2 E-box cis-reporter transcription, actives raise or lower the signal
In short: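 E-box-driven reporter transcripts measured in transiently transfected HepG2 after 24 h exposure: RNA reverse-transcribed, PCR-amplified, fluorescently labelled, digested and resolved by capillary electrophoresis. Gain or loss relative to DMSO.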

[11] = ATG_M_61_CIS: Attagene CIS-FACTORIAL HepG2 Assay for M61 Transcription Factor (Internal Marker) (AID 2282937); conditions: HepG2 Attagene CIS-FACTORIAL M61 internal marker reporter; actives raise or lower the signal
In short: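 This endpoint serves as an internal background control within a multiplexed HepG2 cis-reporter panel. Cells are exposed for 24 h; reporter mRNA is amplified, fluorescently labelled and sized by capillary electrophoresis, with DMSO as negative control.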

[12] = ATG_EGR_CIS: Attagene CIS-FACTORIAL HepG2 Assay for human Early Growth Response 1 (EGR1) (AID 2282938); conditions: HepG2 Attagene CIS-FACTORIAL EGR reporter mRNA; actives raise or lower the signal
In short: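 HepG2, transient MRTU transfection (cis promoters), 24 h compound. RNA → RT (oligo-dT) → PCR → 6-FAM labelling → HpaI cut → CE fluorescence. Bidirectional fit, DMSO baseline.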

[13] = ATG_M_19_CIS: Attagene CIS-FACTORIAL HepG2 Assay for M19 Transcription Factor (Internal Marker) (AID 2282939); conditions: HepG2 Attagene CIS-FACTORIAL M19 internal marker reporter; actives raise or lower the signal
In short: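 Following a 24 h exposure, RNA from transfected HepG2 cells was reverse-transcribed, PCR-amplified with reporter-specific primers, end-labelled with 6-FAM and HpaI-digested before capillary separation. Values represent gain or loss versus DMSO.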

[14] = ATG_ERE_CIS: Attagene CIS-FACTORIAL HepG2 Assay for Estrogen Response Element (ERE) (AID 2282940); conditions: HepG2 ERE cis-reporter, Attagene RNA transcript; actives raise or lower the signal
In short: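 HepG2, transient cis-reporter units, 24 h exposure. RNA isolated, oligo(dT) RT, reporter-specific PCR, FAM extension, HpaI cut, CE detection. Gain/loss-of-signal vs DMSO.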

[15] = ATG_Ets_CIS: Attagene CIS-FACTORIAL HepG2 Assay for human Erythroblast Transformation Specific (ETS) (AID 2282941); conditions: HepG2 ETS cis-reporter transcription, actives raise or lower the signal
In short: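 RT-PCR/capillary electrophoresis fluorescence read-out of reporter mRNA; HepG2 transient multi-reporter transfection; 24 h compound exposure; gain or loss of signal fitted bidirectionally relative to DMSO.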

[16] = target: Hepatocyte nuclear factor 3-beta (Homo sapiens) (UniProt Q9Y261); assay: ATG_FoxA2_CIS: Attagene CIS-FACTORIAL HepG2 Assay for human Forkhead box A2 (FOXA2) (AID 2282942); conditions: HepG2 cis-reporter transcription factor activity, 24 h; actives raise or lower the signal
In short: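 Cells: HepG2, transient multiplex reporter transfection. Exposure 24 h. Detection: reporter-specific RT-PCR, fluorescent labelling, restriction digest, capillary electrophoresis. Analysis: bidirectional curve fit, DMSO as negative control.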

[17] = ATG_FoxO_CIS: Attagene CIS-FACTORIAL HepG2 Assay for human Forkhead box O (FoxO) (AID 2282943); conditions: HepG2 Attagene cis-reporter, FoxO element, mRNA; actives raise or lower the signal
In short: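 HepG2, transient MRTU transfection (cis element, endogenous TFs). Dose 24 h. TriZol RNA → oligo(dT) RT → PCR → 6-FAM primer extension → HpaI cut → CE. Gain/loss vs DMSO.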

[18] = ATG_GATA_CIS: Attagene CIS-FACTORIAL HepG2 Assay for human GATA Binding Protein (AID 2282944); conditions: HepG2 GATA cis-element reporter, Attagene multiplex mRNA; actives raise or lower the signal
In short: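 DMSO serves as negative control and baseline for bidirectional fitting of reporter mRNA changes. HepG2 cells bearing transiently transfected cis-promoter reporters were exposed 24 h; transcripts detected via RT-PCR and capillary electrophoresis.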

[19] = ATG_AP_2_CIS: Attagene CIS-FACTORIAL HepG2 Assay for human Activator Protein 2 (AP-2) (AID 2282932); conditions: HepG2 AP-2 cis-reporter, Attagene transcription factor profiling; actives raise or lower the signal
In short: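 Endogenous transcription factor activity is reported through transfected multiplex reporter constructs in HepG2, after 24 h of compound exposure. Transcripts were quantified by RT-PCR and capillary electrophoresis of fluorescent fragments. Bidirectional fit against DMSO.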

[20] = target: Retinoic acid receptor alpha (Homo sapiens) (UniProt P10276); assay: ATG_DR5_RAR_CIS: Attagene CIS-FACTORIAL HepG2 Assay for human Retinoic Acid Receptor Alpha (RARE), DR5 submotif (AID 2282934); conditions: HepG2 Attagene cis-factorial RARE DR5 reporter, mRNA; actives raise or lower the signal
In short: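 Transient MRTU transfection of HepG2; 24 h compound treatment; TriZol RNA, oligo(dT) RT, PCR, FAM labelling, capillary electrophoresis. Bidirectional fit vs DMSO. Endogenous TF activity at DR5 RARE.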

Measured: AC50

Chain of Transcription factor E2F1 (Homo sapiens) (Q01094 whole entry, looked up): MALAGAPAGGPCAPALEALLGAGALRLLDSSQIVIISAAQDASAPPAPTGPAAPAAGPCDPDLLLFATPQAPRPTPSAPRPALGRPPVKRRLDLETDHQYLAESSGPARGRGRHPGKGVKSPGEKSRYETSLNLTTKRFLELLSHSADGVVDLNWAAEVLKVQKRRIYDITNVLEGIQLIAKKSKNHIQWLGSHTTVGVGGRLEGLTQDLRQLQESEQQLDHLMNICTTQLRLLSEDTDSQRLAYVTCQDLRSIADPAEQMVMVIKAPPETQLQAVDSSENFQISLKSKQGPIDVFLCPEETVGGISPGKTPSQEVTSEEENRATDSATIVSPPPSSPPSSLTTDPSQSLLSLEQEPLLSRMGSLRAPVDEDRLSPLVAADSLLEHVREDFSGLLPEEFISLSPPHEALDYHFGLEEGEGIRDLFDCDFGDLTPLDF
Chain of Aryl hydrocarbon receptor (Homo sapiens) (P35869 whole entry, looked up): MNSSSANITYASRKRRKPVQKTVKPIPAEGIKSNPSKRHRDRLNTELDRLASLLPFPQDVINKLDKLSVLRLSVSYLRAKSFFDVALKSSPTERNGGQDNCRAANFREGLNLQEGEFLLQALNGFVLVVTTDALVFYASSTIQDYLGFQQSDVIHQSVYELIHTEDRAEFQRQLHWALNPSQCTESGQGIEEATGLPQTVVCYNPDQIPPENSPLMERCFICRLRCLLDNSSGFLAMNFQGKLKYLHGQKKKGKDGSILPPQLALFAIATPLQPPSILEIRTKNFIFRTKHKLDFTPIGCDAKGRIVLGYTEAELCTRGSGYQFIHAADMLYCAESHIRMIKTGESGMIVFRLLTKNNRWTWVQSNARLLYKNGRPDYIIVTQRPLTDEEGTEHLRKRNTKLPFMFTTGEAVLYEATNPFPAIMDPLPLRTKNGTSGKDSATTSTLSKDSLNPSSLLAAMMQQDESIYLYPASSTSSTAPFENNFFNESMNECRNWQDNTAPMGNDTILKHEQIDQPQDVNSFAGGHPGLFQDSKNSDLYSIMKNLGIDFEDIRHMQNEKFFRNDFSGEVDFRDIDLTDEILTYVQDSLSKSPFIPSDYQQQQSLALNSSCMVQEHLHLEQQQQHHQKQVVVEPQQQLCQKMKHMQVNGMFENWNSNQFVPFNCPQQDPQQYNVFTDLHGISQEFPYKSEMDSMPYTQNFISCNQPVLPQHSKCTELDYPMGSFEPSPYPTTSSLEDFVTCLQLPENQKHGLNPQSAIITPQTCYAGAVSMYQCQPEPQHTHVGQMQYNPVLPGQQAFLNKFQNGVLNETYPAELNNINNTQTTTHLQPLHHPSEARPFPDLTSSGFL
Chain of Hepatocyte nuclear factor 3-beta (Homo sapiens) (Q9Y261 whole entry, looked up): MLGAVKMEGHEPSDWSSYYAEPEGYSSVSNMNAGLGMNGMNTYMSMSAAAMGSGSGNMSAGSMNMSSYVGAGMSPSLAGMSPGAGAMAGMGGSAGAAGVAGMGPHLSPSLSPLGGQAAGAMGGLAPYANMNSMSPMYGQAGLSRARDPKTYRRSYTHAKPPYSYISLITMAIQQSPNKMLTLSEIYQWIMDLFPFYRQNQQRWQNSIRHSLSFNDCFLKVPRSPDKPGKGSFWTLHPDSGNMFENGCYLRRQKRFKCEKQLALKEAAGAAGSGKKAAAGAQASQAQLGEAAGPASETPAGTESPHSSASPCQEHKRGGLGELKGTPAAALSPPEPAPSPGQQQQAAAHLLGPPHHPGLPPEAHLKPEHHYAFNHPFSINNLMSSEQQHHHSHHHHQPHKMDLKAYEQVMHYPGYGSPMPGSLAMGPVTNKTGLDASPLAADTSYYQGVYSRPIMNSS
Chain of CCAAT/enhancer-binding protein beta (Homo sapiens) (P17676 whole entry, looked up): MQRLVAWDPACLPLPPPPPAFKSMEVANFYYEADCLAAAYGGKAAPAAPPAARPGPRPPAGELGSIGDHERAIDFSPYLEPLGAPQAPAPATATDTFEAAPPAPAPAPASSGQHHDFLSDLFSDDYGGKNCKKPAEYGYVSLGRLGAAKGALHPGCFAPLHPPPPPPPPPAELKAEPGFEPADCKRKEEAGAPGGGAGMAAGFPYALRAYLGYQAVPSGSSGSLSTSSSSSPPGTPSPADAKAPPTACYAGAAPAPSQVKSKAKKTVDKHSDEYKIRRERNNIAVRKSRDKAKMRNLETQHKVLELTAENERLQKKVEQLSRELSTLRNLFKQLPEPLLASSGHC
Chain of Retinoic acid receptor alpha (Homo sapiens) (P10276 whole entry, looked up): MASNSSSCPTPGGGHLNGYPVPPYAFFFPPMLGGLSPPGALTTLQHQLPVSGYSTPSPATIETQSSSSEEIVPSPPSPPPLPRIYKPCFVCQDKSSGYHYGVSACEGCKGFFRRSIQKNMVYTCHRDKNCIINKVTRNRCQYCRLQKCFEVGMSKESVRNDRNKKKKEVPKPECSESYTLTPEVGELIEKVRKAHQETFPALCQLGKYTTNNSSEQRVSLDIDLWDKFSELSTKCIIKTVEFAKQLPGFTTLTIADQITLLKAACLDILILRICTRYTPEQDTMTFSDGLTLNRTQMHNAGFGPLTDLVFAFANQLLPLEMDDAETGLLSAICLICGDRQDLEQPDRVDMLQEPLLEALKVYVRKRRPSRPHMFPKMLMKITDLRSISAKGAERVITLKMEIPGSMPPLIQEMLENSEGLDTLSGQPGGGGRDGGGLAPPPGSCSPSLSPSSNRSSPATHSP

CC(C)OC(=O)COc1ccc(Cl)cc1Cl
not listed: [19] | [20]
inactive: all other assays above

CCc1cccc(C)c1N(C(=O)C(=O)O)C(C)COC (configuration not stated)
not listed: [20]
inactive: all other assays above

CCOC(=O)C1CC(=O)C(=C(O)C2CC2)C(=O)C1 (configuration not stated)
not listed: [8] | [16]
inactive: all other assays above

Cc1ccc(O)c(-n2nc3ccccc3n2)c1
active: [6] 7.41 µM | [14] 10.4 µM
not listed: [5] | [16]
inactive: all other assays above

CCCCCCCC/C=C\CCCCCCCC(=O)N(C)CC(=O)O
not listed: [5] | [16]
inactive: all other assays above

C=CC(=O)OCC(F)(F)C(F)(F)C(F)(F)COC(=O)C=C
active: [4] 31.6 µM | [10] 78.6 µM
not listed: [5] | [8] | [12] | [20]
inactive: all other assays above

CN(C)C(C)(C)CO
active: [1] 50 µM
not listed: [5] | [12]
inactive: all other assays above

O=C1C=CC(=O)N1c1ccccc1
not listed: [5] | [8] | [16]
inactive: all other assays above
